# Test results reported in PMC7862700, “An all-to-all approach to the identification of sequence-specific readers for epigenetic DNA modifications on cytosine”.
# Columns and labels:
# Test in all cases: DAPPL (digital affinity profiling via proximity ligation, sequencing); 10 mM Tris-HCl pH 7.5, 50 mM NaCl, 1 mM DTT, 4% glycerol, room temperature, 30 min; GST-TFs on glutathione beads, 16-mer random dsDNA library, 0.1% formaldehyde crosslink after washing; high values mean tight binding
# [1] = biological target: T1, FLI1 (Homo sapiens, UniProt Q01543 1-452); conditions: protein: recombinant; tags: N-terminal GST; dsDNA, one strand shown
# T1 sequence: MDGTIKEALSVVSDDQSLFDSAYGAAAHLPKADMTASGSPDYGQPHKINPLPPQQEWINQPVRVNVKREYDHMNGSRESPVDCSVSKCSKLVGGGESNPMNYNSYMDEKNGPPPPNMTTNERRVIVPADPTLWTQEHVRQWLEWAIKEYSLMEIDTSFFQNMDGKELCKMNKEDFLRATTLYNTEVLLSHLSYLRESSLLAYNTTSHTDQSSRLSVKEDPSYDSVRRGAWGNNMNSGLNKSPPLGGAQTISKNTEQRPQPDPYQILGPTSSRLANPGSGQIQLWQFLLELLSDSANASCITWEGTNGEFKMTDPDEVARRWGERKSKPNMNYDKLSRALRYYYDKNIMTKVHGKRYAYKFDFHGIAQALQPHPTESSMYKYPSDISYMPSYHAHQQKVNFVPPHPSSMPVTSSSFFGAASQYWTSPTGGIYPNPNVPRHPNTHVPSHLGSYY
# In short: (§1)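 Yeast served to express human transcription factors as GST fusions, which were then captured on glutathione beads and labelled with DNA barcodes. Pooled with a tag-only sample, they were incubated with 200 nmole of a 16-mer random double-stranded DNA library for 30 min at room temperature in Tris/NaCl/DTT/glycerol buffer, washed, crosslinked with 0.1% formaldehyde, ligated by proximity, amplified by PCR and sequenced. Dividing each hexamer's read frequency for a factor by its frequency for the tag-only sample gives the binding signal.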
# [2] = biological target: T2, ELK1 (Homo sapiens, UniProt P19419 1-428); conditions: protein: recombinant; tags: N-terminal GST; dsDNA, one strand shown
# T2 sequence: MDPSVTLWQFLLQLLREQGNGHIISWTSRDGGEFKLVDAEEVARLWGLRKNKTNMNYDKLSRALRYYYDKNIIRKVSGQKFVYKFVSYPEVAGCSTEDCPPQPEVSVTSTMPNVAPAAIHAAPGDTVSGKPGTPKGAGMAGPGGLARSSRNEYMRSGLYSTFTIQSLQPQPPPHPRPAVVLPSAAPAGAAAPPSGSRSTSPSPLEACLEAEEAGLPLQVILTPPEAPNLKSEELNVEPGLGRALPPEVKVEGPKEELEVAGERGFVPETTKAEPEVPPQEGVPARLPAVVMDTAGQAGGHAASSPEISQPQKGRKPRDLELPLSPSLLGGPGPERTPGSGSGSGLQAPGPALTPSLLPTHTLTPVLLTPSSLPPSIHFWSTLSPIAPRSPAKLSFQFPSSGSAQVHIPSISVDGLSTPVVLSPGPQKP
# In short: as §1
# [3] = biological target: T3, GABPA (Homo sapiens, UniProt Q06546 1-454); conditions: protein: recombinant; tags: N-terminal GST; dsDNA, one strand shown
# T3 sequence: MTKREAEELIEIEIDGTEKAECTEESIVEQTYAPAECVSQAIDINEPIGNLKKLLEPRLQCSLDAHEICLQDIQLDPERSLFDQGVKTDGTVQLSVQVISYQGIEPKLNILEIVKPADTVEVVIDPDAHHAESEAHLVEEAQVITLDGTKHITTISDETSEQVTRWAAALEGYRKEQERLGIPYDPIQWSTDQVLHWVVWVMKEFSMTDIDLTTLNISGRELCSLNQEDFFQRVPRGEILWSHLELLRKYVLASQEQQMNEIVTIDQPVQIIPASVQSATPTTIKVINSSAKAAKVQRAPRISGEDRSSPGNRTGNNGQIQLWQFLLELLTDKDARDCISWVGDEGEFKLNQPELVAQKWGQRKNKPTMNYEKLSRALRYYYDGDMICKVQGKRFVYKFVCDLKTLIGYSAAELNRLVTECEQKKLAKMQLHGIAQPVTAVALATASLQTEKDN
# In short: as §1
# [4] = biological target: T4, ERG (Homo sapiens, UniProt P11308 1-479); conditions: protein: recombinant; tags: N-terminal GST; dsDNA, one strand shown
# T4 sequence: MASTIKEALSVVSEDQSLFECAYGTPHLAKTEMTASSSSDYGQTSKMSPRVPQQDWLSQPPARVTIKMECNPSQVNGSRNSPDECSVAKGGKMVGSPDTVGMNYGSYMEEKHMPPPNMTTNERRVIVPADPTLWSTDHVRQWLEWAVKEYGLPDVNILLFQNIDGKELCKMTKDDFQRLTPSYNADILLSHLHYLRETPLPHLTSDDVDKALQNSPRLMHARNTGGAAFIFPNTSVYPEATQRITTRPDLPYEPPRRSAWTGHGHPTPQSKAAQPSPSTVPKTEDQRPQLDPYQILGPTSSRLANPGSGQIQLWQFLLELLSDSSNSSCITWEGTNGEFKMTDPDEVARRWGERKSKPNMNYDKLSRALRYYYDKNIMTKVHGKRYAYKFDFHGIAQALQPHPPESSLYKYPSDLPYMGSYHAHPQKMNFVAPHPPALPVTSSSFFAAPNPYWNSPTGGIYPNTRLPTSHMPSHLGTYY
# In short: as §1
# [5] = biological target: ELF1 (Homo sapiens, UniProt P32519 1-619); conditions: protein: recombinant; tags: N-terminal GST; dsDNA, one strand shown
# In short: as §1
# [6] = biological target: T5, EHF (Homo sapiens, UniProt Q9NZC4 1-300); conditions: protein: recombinant; tags: N-terminal GST; dsDNA, one strand shown
# T5 sequence: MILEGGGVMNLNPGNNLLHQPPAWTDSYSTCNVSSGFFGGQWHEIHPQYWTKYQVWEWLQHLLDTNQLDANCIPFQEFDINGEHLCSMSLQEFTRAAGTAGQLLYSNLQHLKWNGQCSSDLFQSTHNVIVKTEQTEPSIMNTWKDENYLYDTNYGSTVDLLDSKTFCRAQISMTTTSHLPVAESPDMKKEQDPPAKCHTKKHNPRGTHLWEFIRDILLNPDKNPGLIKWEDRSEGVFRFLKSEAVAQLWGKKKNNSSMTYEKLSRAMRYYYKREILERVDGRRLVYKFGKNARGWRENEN
# In short: as §1
# [7] = biological target: SPI1 (Homo sapiens, UniProt P17947 1-270); conditions: protein: recombinant; tags: N-terminal GST; dsDNA, one strand shown
# In short: as §1
# [8] = biological target: SPIB (Homo sapiens, UniProt Q01892 1-262); conditions: protein: recombinant; tags: N-terminal GST; dsDNA, one strand shown
# In short: as §1
# [9] = biological target: T6, ELK3 (Homo sapiens, UniProt P41970 1-407); conditions: protein: recombinant; tags: N-terminal GST; dsDNA, one strand shown
# T6 sequence: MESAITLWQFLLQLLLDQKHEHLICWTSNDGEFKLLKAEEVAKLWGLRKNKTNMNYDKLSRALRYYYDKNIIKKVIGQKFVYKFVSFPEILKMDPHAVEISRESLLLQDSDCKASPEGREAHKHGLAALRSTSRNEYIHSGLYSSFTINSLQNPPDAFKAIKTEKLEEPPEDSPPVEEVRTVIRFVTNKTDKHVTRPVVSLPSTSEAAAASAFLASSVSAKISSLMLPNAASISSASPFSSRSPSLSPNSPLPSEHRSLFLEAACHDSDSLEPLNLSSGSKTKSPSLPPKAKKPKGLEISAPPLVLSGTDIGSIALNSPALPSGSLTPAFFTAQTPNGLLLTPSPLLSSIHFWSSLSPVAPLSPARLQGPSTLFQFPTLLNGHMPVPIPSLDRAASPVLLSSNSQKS
# In short: as §1
# [10] = biological target: T7, FEV (Homo sapiens, UniProt Q99581 1-238); conditions: protein: recombinant; tags: N-terminal GST; dsDNA, one strand shown
# T7 sequence: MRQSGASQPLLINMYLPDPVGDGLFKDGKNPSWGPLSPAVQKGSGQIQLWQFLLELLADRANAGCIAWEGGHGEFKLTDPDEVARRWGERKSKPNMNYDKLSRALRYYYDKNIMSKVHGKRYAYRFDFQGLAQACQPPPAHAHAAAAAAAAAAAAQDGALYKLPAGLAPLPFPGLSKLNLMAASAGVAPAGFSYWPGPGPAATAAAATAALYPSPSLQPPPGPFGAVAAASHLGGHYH
# In short: as §1
# [11] = biological target: ETV5 (Homo sapiens, UniProt P41161 1-510); conditions: protein: recombinant; tags: N-terminal GST; dsDNA, one strand shown
# In short: as §1
# [12] = biological target: HSF1 (Homo sapiens, UniProt Q00613 1-529); conditions: protein: recombinant; tags: N-terminal GST; chain copies: 3; dsDNA, one strand shown
# In short: as §1
# [13] = biological target: T8, SPIC (Homo sapiens, UniProt Q8N5J4 1-248); conditions: protein: recombinant; tags: N-terminal GST; dsDNA, one strand shown
# T8 sequence: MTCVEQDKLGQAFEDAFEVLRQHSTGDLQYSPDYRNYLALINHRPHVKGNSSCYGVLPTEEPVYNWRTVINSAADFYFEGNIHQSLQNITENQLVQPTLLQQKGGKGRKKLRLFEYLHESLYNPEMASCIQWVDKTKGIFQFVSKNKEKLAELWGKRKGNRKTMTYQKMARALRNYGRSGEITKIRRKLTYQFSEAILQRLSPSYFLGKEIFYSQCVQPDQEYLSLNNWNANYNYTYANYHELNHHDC
# In short: as §1
# [14] = biological target: ELF4 (Homo sapiens, UniProt Q99607 1-663); conditions: protein: recombinant; tags: N-terminal GST; dsDNA, one strand shown
# In short: as §1
# [15] = biological target: T9, ELK4 (Homo sapiens, UniProt P28324-2 1-405); conditions: protein: recombinant; tags: N-terminal GST; dsDNA, one strand shown
# T9 sequence: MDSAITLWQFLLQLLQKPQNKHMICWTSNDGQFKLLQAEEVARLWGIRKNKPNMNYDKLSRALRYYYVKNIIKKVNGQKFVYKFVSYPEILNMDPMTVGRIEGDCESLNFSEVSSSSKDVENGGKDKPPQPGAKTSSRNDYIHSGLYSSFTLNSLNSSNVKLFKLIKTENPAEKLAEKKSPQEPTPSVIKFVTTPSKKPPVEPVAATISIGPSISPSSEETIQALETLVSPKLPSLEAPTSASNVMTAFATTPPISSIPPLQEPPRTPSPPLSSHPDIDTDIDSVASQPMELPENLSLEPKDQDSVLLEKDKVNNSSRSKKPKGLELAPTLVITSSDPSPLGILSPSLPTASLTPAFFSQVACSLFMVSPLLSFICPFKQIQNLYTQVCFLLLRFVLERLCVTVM
# In short: as §1
# [16] = biological target: T10, ETV2 (Homo sapiens, UniProt O00321 1-342); conditions: protein: recombinant; tags: N-terminal GST; dsDNA, one strand shown
# T10 sequence: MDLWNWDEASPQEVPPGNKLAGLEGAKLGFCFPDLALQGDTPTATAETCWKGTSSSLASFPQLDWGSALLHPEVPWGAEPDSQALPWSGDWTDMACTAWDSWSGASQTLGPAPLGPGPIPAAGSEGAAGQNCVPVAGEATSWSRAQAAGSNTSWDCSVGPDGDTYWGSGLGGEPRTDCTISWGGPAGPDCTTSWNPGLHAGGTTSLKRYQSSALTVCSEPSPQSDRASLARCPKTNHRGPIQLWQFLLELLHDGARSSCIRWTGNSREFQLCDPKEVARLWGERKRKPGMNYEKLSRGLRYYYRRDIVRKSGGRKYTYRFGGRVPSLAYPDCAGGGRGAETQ
# In short: as §1
# [17] = biological target: T11, ELF3 (Homo sapiens, UniProt P78545 1-371); conditions: protein: recombinant; tags: N-terminal GST; dsDNA, one strand shown
# T11 sequence: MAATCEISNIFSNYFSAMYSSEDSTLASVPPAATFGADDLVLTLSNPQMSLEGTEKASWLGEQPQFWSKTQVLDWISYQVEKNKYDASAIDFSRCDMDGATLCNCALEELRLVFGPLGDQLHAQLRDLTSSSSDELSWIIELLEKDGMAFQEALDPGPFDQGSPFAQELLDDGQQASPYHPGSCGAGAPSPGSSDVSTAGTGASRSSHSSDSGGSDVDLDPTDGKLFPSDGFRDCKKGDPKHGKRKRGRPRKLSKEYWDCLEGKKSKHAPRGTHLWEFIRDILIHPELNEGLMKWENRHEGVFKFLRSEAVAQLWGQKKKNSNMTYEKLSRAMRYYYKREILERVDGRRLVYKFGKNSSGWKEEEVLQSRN
# In short: as §1
# [18] = biological target: CRX (Homo sapiens, UniProt O43186 1-299); conditions: protein: recombinant; tags: N-terminal GST; dsDNA, one strand shown
# In short: as §1
# [19] = biological target: ETV1 (Homo sapiens, UniProt P50549 1-477); conditions: protein: recombinant; tags: N-terminal GST; dsDNA, one strand shown
# In short: as §1
# ETV5, sequence (P41161 whole entry): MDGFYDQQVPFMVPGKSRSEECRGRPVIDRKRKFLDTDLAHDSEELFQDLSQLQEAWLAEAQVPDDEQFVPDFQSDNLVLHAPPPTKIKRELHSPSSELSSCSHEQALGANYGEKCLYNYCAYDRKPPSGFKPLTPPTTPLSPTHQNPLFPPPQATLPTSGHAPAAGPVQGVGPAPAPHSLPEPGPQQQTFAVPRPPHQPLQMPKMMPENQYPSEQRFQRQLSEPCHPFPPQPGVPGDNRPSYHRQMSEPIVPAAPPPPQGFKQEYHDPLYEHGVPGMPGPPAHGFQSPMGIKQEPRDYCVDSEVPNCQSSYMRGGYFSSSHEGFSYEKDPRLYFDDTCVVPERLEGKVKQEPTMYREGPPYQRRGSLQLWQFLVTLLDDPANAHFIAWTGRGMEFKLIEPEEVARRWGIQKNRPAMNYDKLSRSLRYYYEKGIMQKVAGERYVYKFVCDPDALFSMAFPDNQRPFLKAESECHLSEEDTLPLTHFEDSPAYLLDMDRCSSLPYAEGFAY
# ELF1, sequence (P32519 whole entry): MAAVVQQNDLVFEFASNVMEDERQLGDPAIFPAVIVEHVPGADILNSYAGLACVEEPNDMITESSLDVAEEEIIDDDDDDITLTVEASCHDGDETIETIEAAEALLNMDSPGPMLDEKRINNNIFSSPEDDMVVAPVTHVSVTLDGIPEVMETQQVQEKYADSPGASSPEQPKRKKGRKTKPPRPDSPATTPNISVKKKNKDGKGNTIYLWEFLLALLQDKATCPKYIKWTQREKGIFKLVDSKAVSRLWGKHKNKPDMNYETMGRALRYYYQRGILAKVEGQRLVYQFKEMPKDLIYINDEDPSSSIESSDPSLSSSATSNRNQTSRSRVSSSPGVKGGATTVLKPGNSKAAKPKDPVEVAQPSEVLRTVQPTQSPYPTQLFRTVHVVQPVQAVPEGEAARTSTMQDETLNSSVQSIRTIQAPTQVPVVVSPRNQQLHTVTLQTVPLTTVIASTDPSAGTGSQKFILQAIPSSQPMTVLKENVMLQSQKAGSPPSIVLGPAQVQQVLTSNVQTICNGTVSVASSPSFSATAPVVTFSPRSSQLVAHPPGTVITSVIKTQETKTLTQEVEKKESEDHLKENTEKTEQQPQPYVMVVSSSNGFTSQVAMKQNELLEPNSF
# HSF1, sequence (Q00613 whole entry): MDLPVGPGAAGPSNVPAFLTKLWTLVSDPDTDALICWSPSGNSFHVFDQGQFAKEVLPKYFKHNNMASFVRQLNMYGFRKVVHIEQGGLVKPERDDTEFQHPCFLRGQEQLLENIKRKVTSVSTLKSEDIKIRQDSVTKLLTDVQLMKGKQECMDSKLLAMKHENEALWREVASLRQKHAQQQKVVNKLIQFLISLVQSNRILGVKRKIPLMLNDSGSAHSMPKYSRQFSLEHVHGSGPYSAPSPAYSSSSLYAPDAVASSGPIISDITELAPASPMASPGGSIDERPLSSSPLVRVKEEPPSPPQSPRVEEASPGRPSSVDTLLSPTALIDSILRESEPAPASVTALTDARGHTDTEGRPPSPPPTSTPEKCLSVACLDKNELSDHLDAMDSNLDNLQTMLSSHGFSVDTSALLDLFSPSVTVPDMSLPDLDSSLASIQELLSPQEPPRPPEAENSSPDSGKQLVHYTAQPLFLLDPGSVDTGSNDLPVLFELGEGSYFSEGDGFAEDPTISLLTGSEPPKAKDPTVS
# ETV1, sequence (P50549 whole entry): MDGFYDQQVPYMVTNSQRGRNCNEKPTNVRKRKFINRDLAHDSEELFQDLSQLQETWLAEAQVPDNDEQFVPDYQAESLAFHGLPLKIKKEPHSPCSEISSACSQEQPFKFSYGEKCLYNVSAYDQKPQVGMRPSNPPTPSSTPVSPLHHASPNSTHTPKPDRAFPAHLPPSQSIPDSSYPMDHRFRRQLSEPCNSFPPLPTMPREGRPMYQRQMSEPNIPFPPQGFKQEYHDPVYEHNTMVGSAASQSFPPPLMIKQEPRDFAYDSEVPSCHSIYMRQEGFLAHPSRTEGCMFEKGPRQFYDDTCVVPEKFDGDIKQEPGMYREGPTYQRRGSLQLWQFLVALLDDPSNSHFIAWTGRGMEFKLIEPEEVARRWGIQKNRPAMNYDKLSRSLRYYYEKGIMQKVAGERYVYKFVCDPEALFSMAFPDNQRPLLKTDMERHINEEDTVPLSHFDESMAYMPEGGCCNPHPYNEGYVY
# CRX, sequence (O43186 whole entry): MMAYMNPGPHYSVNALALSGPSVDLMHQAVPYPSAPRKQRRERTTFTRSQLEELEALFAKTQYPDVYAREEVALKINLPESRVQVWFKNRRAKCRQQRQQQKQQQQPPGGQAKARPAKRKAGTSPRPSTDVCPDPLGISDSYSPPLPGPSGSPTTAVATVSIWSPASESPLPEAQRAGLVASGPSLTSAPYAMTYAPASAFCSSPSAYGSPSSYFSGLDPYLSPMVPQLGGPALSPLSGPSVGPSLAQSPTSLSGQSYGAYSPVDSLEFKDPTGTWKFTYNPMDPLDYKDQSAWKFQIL
# SPIB, sequence (Q01892 whole entry): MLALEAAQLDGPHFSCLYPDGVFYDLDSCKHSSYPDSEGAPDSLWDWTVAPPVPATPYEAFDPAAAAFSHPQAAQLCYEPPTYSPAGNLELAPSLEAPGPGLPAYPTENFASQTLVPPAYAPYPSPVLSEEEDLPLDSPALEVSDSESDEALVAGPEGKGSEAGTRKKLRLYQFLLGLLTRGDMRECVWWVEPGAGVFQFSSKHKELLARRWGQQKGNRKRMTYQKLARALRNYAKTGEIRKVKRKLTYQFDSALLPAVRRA
# ELF4, sequence (Q99607 whole entry): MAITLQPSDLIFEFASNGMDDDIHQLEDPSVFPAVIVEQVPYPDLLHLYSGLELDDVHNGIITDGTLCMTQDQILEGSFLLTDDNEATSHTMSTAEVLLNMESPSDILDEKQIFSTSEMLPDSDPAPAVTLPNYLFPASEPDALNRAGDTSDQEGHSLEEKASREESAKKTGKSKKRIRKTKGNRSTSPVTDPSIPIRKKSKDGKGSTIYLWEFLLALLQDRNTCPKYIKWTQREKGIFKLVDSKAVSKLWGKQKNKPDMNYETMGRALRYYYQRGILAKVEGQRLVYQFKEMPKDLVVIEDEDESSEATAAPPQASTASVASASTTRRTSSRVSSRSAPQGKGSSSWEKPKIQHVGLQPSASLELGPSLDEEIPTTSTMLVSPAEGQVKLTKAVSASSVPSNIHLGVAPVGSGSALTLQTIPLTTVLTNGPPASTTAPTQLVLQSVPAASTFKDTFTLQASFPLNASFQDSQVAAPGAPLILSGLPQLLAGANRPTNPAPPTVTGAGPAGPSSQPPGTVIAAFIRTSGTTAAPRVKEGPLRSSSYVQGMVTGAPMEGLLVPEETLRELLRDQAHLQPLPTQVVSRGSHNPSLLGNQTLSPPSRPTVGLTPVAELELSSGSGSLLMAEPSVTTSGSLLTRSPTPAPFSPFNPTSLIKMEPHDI
sequence,measurement,setting,value
CCTATA,binding signal,[1],"1.35 fold enrichment (6-mer frequency, TF over GST control)"
same,binding signal,[2],"1.29 fold enrichment (6-mer frequency, TF over GST control)"
same,binding signal,[3],"1.42 fold enrichment (6-mer frequency, TF over GST control)"
same,binding signal,[4],"1.3 fold enrichment (6-mer frequency, TF over GST control)"
same,binding signal,[5],"1.39 fold enrichment (6-mer frequency, TF over GST control)"
same,binding signal,[6],"1.28 fold enrichment (6-mer frequency, TF over GST control)"
same,binding signal,[7],"1.28 fold enrichment (6-mer frequency, TF over GST control)"
same,binding signal,[8],"1.34 fold enrichment (6-mer frequency, TF over GST control)"
same,binding signal,[9],"1.32 fold enrichment (6-mer frequency, TF over GST control)"
same,binding signal,[10],"1.33 fold enrichment (6-mer frequency, TF over GST control)"
same,binding signal,[11],"1.31 fold enrichment (6-mer frequency, TF over GST control)"
same,binding signal,[12],"1.16 fold enrichment (6-mer frequency, TF over GST control)"
same,binding signal,[13],"1.35 fold enrichment (6-mer frequency, TF over GST control)"
same,binding signal,[14],"1.29 fold enrichment (6-mer frequency, TF over GST control)"
same,binding signal,[15],"1.4 fold enrichment (6-mer frequency, TF over GST control)"
same,binding signal,[16],"1.43 fold enrichment (6-mer frequency, TF over GST control)"
same,binding signal,[17],"1.15 fold enrichment (6-mer frequency, TF over GST control)"
same,binding signal,[18],"1.34 fold enrichment (6-mer frequency, TF over GST control)"
same,binding signal,[19],"1.29 fold enrichment (6-mer frequency, TF over GST control)"
